From PubChem BioAssay (NCI)
Compounds without any hit were thinned out: in the full panel of roughly 79,000, 15% have a hit. Calls of active or inactive are those of the source. No stated cut-off is given here; in the data, active means growth inhibition above about 70%; inactive means the rest.

Tests used:
[1] = NCI Yeast Anticancer Drug Screen. Data for the rad52 strain (AID 147);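 further: 0% = growth of vehicle-treated control cultures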; settings: S. cerevisiae rad52 mutant growth inhibition, active compounds read high
Summary of the method: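 Vehicle-treated cultures served as the reference for growth inhibition of compound-exposed yeast bearing a DNA repair mutation.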

[2] = NCI Yeast Anticancer Drug Screen. Data for the wt1 strain (AID 149);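 further: 0% = growth of vehicle-treated wt1 cultures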; settings: S. cerevisiae wt1 strain (SPY 50644) growth inhibition, active compounds read high
Summary of the method: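 Each compound is tested on wt1 yeast and the loss of growth versus vehicle gives the inhibition value.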

[3] = NCI Yeast Anticancer Drug Screen. Data for the rad50EPP+ strain (AID 151);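 further: 0% = growth of vehicle-treated control cultures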; settings: S. cerevisiae rad50 mutant strain, active compounds read high
Summary of the method: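 In this screen, rad50EPP+ yeast were exposed to compounds. Growth inhibition was scored against vehicle-treated controls.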

[4] = NCI Yeast Anticancer Drug Screen. Data for the mgt1 strain (AID 153); settings: S. cerevisiae mgt1 mutant growth inhibition, active compounds read high
Summary of the method: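 mgt1 strain exposed; growth vs vehicle control recorded as inhibition.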

[5] = NCI Yeast Anticancer Drug Screen. Data for the rad50 strain (AID 155);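 further: 0% = growth of vehicle-only cultures of the same strain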; settings: S. cerevisiae rad50 strain growth inhibition, active compounds read high
Summary of the method: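 Vehicle-treated cultures provide the reference for the growth inhibition reported for compound-exposed, repair-deficient yeast.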

[6] = NCI Yeast Anticancer Drug Screen. Data for the mec2-1 strain (AID 157); settings: S. cerevisiae mec2-1 strain, active compounds read high
Summary of the method: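 Vehicle-treated cultures served as reference for growth inhibition of compound-exposed mec2-1 yeast.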

[7] = NCI Yeast Anticancer Drug Screen. Data for the rad14 strain (AID 159);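 further: 0% = growth of vehicle-treated control cultures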; settings: S. cerevisiae rad14 strain growth inhibition, active compounds read high
Summary of the method: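 Inhibition of growth is reported for a repair-deficient yeast mutant following compound treatment, calculated relative to cultures that received vehicle.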

[8] = NCI Yeast Anticancer Drug Screen. Data for the sgs1 mgt1 strain (AID 161);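 further: 0% = growth of cultures given vehicle only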; settings: S. cerevisiae sgs1 mgt1 strain, active compounds read high
Summary of the method: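 Inhibition of yeast growth, normalised to vehicle-treated controls, is reported for a strain bearing genetic alterations in DNA damage repair.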

[9] = NCI Yeast Anticancer Drug Screen. Data for the CLN2oe strain (AID 163);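 further: 0% = growth of vehicle-only control cultures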; settings: S. cerevisiae CLN2oe strain, active compounds read high
Summary of the method: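 Inhibition relative to vehicle-treated yeast is reported. Cells: strain with genetic alteration in cell-cycle control, grown with compound.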

[10] = NCI Yeast Anticancer Drug Screen. Data for the cln2 rad14 strain (AID 165);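 further: 0% = growth equal to vehicle treated cultures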; settings: S. cerevisiae cln2 rad14 strain, active compounds read high
Summary of the method: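 Each compound was tested on cln2 rad14 yeast. Inhibition of growth was calculated against vehicle-exposed controls.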

[11] = NCI Yeast Anticancer Drug Screen. Data for the bub3 strain (AID 167); settings: S. cerevisiae bub3 mutant strain, active compounds read high
Summary of the method: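 Mutant yeast screening strain plus compound; vehicle-treated cultures serve as the 0% inhibition reference.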

[12] = NCI Yeast Anticancer Drug Screen. Data for the wt2 strain (AID 169); settings: S. cerevisiae wt2 strain growth inhibition, active compounds read high
Summary of the method: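 Inhibition of yeast growth was determined after compound treatment, normalised to controls receiving only vehicle.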

[13] = NCI Yeast Anticancer Drug Screen. Data for the mlh1 strain (AID 171);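 further: 0% = growth of vehicle-treated control cultures of the same strain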; settings: S. cerevisiae mlh1 strain growth inhibition, active compounds read high
Summary of the method: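 Vehicle-normalised growth inhibition of a repair- or checkpoint-altered yeast strain following compound treatment.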

[14] = NCI Yeast Anticancer Drug Screen. Data for the sgs1 strain (AID 173);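 further: 0% = growth of vehicle-only control cultures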; settings: S. cerevisiae sgs1 mutant, active compounds read high
Summary of the method: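 Screen format: yeast with repair or checkpoint alterations, compound exposure, growth read relative to vehicle.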

[15] = NCI Yeast Anticancer Drug Screen. Data for the mlh1 rad18 strain (AID 175); settings: S. cerevisiae mlh1 rad18 strain growth inhibition, active compounds read high
Summary of the method: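 Vehicle-treated cultures served as the reference for growth inhibition in a yeast strain carrying DNA damage repair alterations exposed to each compound.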

[16] = NCI Yeast Anticancer Drug Screen. Data for the rad18 strain (AID 177); settings: S. cerevisiae rad18 mutant growth inhibition, active compounds read high
Summary of the method: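 Test articles were incubated with altered yeast defective in DNA damage repair. Results are given as inhibition of growth versus vehicle.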

[17] = at 5.0 µM (retest, dose inferred, filed as 0.5)
[18] = at 50.0 µM (retest, dose inferred, filed as 5.0)

Measured: growth inhibition

COc1ccccc1NC(=O)c1ccc(Cl)cc1
active: [10]; [18] 75%
inactive: [1]; at 1.2 µM 0% | [1]; at 3.7 µM 3% | [1]; at 11.0 µM 4% | [1]; at 33.0 µM 5% | [1]; at 100.0 µM 1% | [2]; at 1.2 µM -1% | [2]; at 3.7 µM 1% | [2]; at 11.0 µM 1% | [2]; at 33.0 µM 0% | [2]; at 100.0 µM -1% | [3]; at 1.2 µM 7% | [3]; at 3.7 µM 9% | [3]; at 11.0 µM 22% | [3]; at 33.0 µM 40% | [3]; at 100.0 µM 40% | [4]; at 1.2 µM -2% | [4]; at 3.7 µM -1% | [4]; at 11.0 µM 0% | [4]; at 33.0 µM -2% | [4]; at 100.0 µM -10% | [5]; at 1.2 µM 3% | [5]; at 3.7 µM 5% | [5]; [17] -13% | [5]; at 11.0 µM 8% | [5]; at 33.0 µM 6% | [5]; [18] 12% | [5]; at 50.0 µM 17.6% | [5]; at 100.0 µM 8% | [6]; at 1.2 µM -5% | [6]; at 3.7 µM -5% | [6]; [17] -6% | [6]; at 11.0 µM -7% | [6]; at 33.0 µM -6% | [6]; [18] -14% | [6]; at 50.0 µM 11.1% | [6]; at 100.0 µM -4% | [7]; at 1.2 µM 0% | [7]; at 3.7 µM -1% | [7]; at 11.0 µM 0% | [7]; at 33.0 µM 1% | [7]; at 100.0 µM 0% | [8]; [17] 3% | [8]; [18] 7% | [8]; at 50.0 µM 20.8% | [9]; at 1.2 µM -2% | [9]; at 3.7 µM 0% | [9]; at 11.0 µM -6% | [9]; at 33.0 µM -7% | [9]; at 100.0 µM -4% | [10]; [17] 23% | [10]; at 50.0 µM 16.9% | [11]; at 1.2 µM -5% | [11]; at 3.7 µM -5% | [11]; [17] -8% | [11]; at 11.0 µM -3% | [11]; at 33.0 µM 5% | [11]; [18] -10% | [11]; at 50.0 µM 23.9% | [11]; at 100.0 µM 7% | [12]; at 1.2 µM -1% | [12]; at 3.7 µM -2% | [12]; at 11.0 µM -2% | [12]; at 33.0 µM -3% | [12]; at 100.0 µM -2% | [13]; at 1.2 µM 0% | [13]; at 3.7 µM 1% | [13]; at 11.0 µM 4% | [13]; at 33.0 µM 3% | [13]; at 100.0 µM 3% | [14]; at 1.2 µM 0% | [14]; at 3.7 µM 1% | [14]; at 11.0 µM 2% | [14]; at 33.0 µM 3% | [14]; at 100.0 µM 2% | [15]; [17] -6% | [15]; [18] 11% | [15]; at 50.0 µM 0.15% | [16]; at 1.2 µM 3% | [16]; at 3.7 µM 3% | [16]; at 11.0 µM 1% | [16]; at 33.0 µM 3% | [16]; at 100.0 µM 2%

O=NC1c2cccc3cccc(c23)C1N=O (stereo unspecified)
active: [1]; at 11.0 µM 75% | [1]; at 33.0 µM 90% | [1]; at 100.0 µM 94% | [3]; at 11.0 µM 81% | [3]; at 33.0 µM 92% | [3]; at 100.0 µM 93% | [4]; at 33.0 µM 86% | [4]; at 100.0 µM 94% | [5]; at 11.0 µM 84% | [5]; at 33.0 µM 93% | [5]; [18] 96% | [5]; at 50.0 µM 97% | [5]; at 100.0 µM 94% | [6]; [18] 94% | [6]; at 50.0 µM 94.3% | [7]; at 33.0 µM 92% | [7]; at 100.0 µM 97% | [8]; [18] 97% | [8]; at 50.0 µM 97.3% | [10]; [18] 92% | [10]; at 50.0 µM 80.5% | [11]; [18] 95% | [11]; at 50.0 µM 89% | [12]; at 33.0 µM 77% | [12]; at 100.0 µM 94% | [13]; at 33.0 µM 88% | [13]; at 100.0 µM 94% | [14]; at 33.0 µM 89% | [14]; at 100.0 µM 95% | [15]; [18] 98% | [15]; at 50.0 µM 97.3% | [16]; at 3.7 µM 70% | [16]; at 11.0 µM 94% | [16]; at 33.0 µM 95% | [16]; at 100.0 µM 95%
inactive: [1]; at 1.2 µM 14% | [1]; at 3.7 µM 33% | [2]; at 1.2 µM 3% | [2]; at 3.7 µM 3% | [2]; at 11.0 µM 20% | [2]; at 33.0 µM 38% | [2]; at 100.0 µM 69% | [3]; at 1.2 µM 11% | [3]; at 3.7 µM 41% | [4]; at 1.2 µM 4% | [4]; at 3.7 µM 12% | [4]; at 11.0 µM 47% | [5]; at 1.2 µM 19% | [5]; at 3.7 µM 49% | [5]; [17] 17% | [6]; at 1.2 µM -2% | [6]; at 3.7 µM 0% | [6]; [17] 13% | [6]; at 11.0 µM -1% | [6]; at 33.0 µM 31% | [6]; at 100.0 µM 45% | [7]; at 1.2 µM 4% | [7]; at 3.7 µM 25% | [7]; at 11.0 µM 40% | [8]; [17] 30% | [9]; at 1.2 µM 4% | [9]; at 3.7 µM 8% | [9]; at 11.0 µM 24% | [9]; at 33.0 µM 43% | [9]; at 100.0 µM 54% | [10]; [17] 6% | [11]; at 1.2 µM -10% | [11]; at 3.7 µM -20% | [11]; [17] -3% | [11]; at 11.0 µM 16% | [11]; at 33.0 µM 27% | [11]; at 100.0 µM 44% | [12]; at 1.2 µM 2% | [12]; at 3.7 µM 9% | [12]; at 11.0 µM 36% | [13]; at 1.2 µM 2% | [13]; at 3.7 µM 13% | [13]; at 11.0 µM 40% | [14]; at 1.2 µM 7% | [14]; at 3.7 µM 23% | [14]; at 11.0 µM 58% | [15]; [17] 48% | [16]; at 1.2 µM 22%
